In the library only some 2.3% were active in any assay of this set; here they are far more common.
USP1 inh: inhibitors of human USP1/UAF1 deubiquitinase | recombinant USP1/UAF1, Ub-Rhodamine cleavage fluorescence | Potency, µM (titrated, usually from 57.1 µM), for inactives: at the top dose activity change, negative = inhibition, actives largely listed as inhibitors | actives 0.23% (n = 390,000) | O94782; note: potency is the fitted concentration of half-maximal effect; nearly all actives have a fitted effect of over 60% in size
Target sequence (O94782 whole entry, looked up): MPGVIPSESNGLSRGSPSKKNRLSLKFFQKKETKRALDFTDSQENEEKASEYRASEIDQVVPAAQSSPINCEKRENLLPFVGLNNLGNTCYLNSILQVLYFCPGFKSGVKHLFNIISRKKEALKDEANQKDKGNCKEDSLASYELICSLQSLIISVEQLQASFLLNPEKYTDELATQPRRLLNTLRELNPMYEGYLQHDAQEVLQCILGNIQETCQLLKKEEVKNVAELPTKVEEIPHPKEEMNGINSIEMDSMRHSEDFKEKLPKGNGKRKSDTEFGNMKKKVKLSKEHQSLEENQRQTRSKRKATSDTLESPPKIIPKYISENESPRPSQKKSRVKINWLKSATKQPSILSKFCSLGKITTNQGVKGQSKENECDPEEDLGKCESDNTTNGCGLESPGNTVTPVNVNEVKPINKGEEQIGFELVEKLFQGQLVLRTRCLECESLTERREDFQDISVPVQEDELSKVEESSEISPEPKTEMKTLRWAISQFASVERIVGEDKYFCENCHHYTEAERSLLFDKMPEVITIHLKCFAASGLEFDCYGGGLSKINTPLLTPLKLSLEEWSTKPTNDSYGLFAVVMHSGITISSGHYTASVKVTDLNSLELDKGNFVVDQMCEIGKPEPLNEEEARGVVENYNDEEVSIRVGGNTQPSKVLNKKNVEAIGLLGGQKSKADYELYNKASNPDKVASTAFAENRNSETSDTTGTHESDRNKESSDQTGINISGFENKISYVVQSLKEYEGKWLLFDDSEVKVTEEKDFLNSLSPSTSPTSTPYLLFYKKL
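1 nM enzyme complex + cpd, 15 min RT; start with Ub-Rho 150nM final; kinetic fluorescence ex 480/em 540, 6 reads q60 s. Buffer 50mM HEPES pH 7.8, 0.5mM EDTA, 0.1 mg/ml BSA, 1mM TCEP, 0.01% Tween-20.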
Tau fibril ThT: inhibitors of human tau fibril formation, thioflavin T binding. P10636. Potency, µM (top dose mostly 57.4 µM), for the others: top-dose activity, negative = inhibition, actives largely listed as inhibitors. actives 2.1% (n = 270,000). AID 1460. recombinant tau K18 P301L, heparin-induced fibrillization, ThT fluorescence; note: potency is the fitted concentration of half-maximal effect; nearly all actives have a fitted effect of over 55% in size
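Aggregation was driven by heparin (20 uM final) acting on recombinant tau […] bearing P301L in 100 mM sodium acetate pH 7; fibrils were detected with Thioflavin T.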
Coupling enz: inhibits coupling enzyme system, counter-screen for aldolase hits; coupling enzyme system counterscreen, AmpLite Red fluorescence; AID 2472; actives 0.67% (n = 290,000); activity change, negative = inhibition, % at 58.2 µM, hits read low; in the data active = activity change below about -30%
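First, compound is pin-transferred into glyceraldehyde-3-phosphate coupling-enzyme reagent at 57.5 uM final and held 10 min at RT. Next, substrate, coupling system and AmpLite Red are added. After 20 min RT, fluorescence (525/598 nm) is read.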
Tau fluor cs: counter-screen for tau fibril formation inhibitors; actives 0.93% (n = 280,000); AID 1463; Potency, µM (series often up to 57.7 µM), inactives show top-dose activity change, negative = decrease; tau K18 P301L Alexa594 fluorescence, heparin fibrillization; note: potency is the fitted concentration of half-maximal effect; nearly all actives have a fitted effect of over 55% in size
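Human tau K18 P301L (15 uM unlabeled, 0.24 uM Alexa 594-labeled) in 100 mM sodium acetate pH 7 with 20 uM heparin, 6 hr at 37 C. ThT 30 uM added, 1 hr ambient; Alexa 594 FP and total fluorescence read at 555/632 nm.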
Tau FP inhib: inhibitors of human tau fibril formation | Potency, µM (titrated, usually from 57.7 µM), without a hit: at the top dose activity, negative = inhibition, actives largely listed as inhibitors | P10636 | actives 0.39% (n = 280,000) | AID 1468 | K18 P301L tau heparin fibrillization, Alexa594 FP, 6 h; note: potency is the fitted concentration of half-maximal effect; nearly all actives have a fitted effect of over 55% in size
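Read-out: fluorescence polarization of Alexa 594-labeled tau (0.24 uM), 555 nm excitation, 632 nm emission. Mixtures held 15 uM unlabeled K18 P301L, compound and 20 uM heparin, pH 7 acetate buffer, incubated 6 hr at 37 C.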
* marks the source's active call; other numbers are inactive results; ? = inconclusive; / = no result given; ! = a repeat was not active; [ ] = another dose, or the depositor's remark. Unless noted, calls come from the whole dose curve; as a rule, active = well fitted curve in the direction sought with a large enough effect; inconclusive = small, poorly fitted or top-dose-only effect, or another doubt; inactive = no such curve, though single readings can be large; an effect the other way counts as inactive or inconclusive. % is set by controls: 0 for no effect and ±100 for the full control effect.

SMILES | USP1 inh | Tau fibril ThT | Coupling enz | Tau fluor cs | Tau FP inhib
CSCC[C@H](NC(=O)[C@H](CC(C)C)NC(=O)CNC(=O)[C@H](Cc1ccccc1)NC(=O)[C@H](Cc1ccccc1)NC(=O)[C@H](CCC(N)=O)NC(=O)[C@H](CCC(N)=O)NC(=O)[C@@H]1CCCN1C(=O)[C@H](CCCCN)NC(=O)[C@@H]1CCCN1C(=O)[C@H](CCCN=C(N)N)NC(=O)CCCCC1SCC2NC(=O)NC21)C(N)=O (stereo partly drawn) | / | / | 1 | / | /
COc1ccc(OC)c(N=Nc2c(O)c3ccccc3[nH]c2=O)c1 | -16% | / | / | / | /
O=C(/C=C/c1ccc(/C=C/C(=O)Nc2ccc(C3=NCCN3)cc2)cc1)Nc1ccc(C2=NCCN2)cc1 | / | / | -1 | / | /
C=CC1=C2C=C(C3CC3)N(c3ccc(OC)cc3)C=C2C(=O)C(C)(OC(=O)c2ccco2)C1=O (stereo not drawn) | / | ? | -7 | -24%[11.6 µM] | 2%[11.6 µM]
NC(N)=NC(N)=Nc1cccc2ccccc12 | ? | / | -23 | / | /
C[C@@H]1CN([C@H](C)CO)S(=O)(=O)c2ccc(C3=CCCCC3)cc2O[C@H]1CN(C)C(=O)Cc1cccnc1 | -18% | / | / | / | /
COc1ccc2nc(N=Nc3c(O)ccc4ccccc34)sc2c1 | / | 2.8µM* | -2 | ? | -4%
N#CC(C#N)=C1C=C2C=C(N3CCCCC3)CCC2CC1 (stereo not drawn) | ? | ? | 2 | ? | -13%
COc1cccc(CNC(=O)CSc2c3c(nc4ccc(Cl)cc24)CCCC3)c1OC | -23% | ? | / | -10% | -4%
CN/N=C(\Cc1nc2ccccc2[nH]1)c1ccc([N+](=O)[O-])cc1 | -22% | 13µM* | -4 | ? | 6%
O=C(Nc1cccc(S(=O)(=O)N2CCCCC2)c1)Nc1ccc(Cl)cc1Cl | -23% | 14% | 3 | ? | 14µM*
COc1ccc2c(c1)-c1nc(/N=C/c3ccc(O)c(OC)c3)sc1CC2 | -16% | 32µM* | -24 | -24% | ?
Cc1ccccc1OCC(O)COc1ccccc1C | 1% | / | / | / | /
Cc1cc(N2CCN(C)CC2)nc2ccc(NC(=O)Nc3ccc(F)cc3F)cc12 | -11% | ? | / | 16µM*[quencher] | ?
Cc1oc(=O)c(NC(=O)c2ccc(Cl)cc2)cc1C(=O)c1ccccc1 | -17% | 18µM* | -6 | -27% | ?
CCOC(=O)Cc1cc(=O)c2c(=O)n(-c3ccccc3)[nH]c2[nH]1 | -23% | ? | 8 | -11% | 0%
O=C(Oc1cccc(C(=S)N2CCOCC2)c1)c1cc([N+](=O)[O-])cc([N+](=O)[O-])c1 | 8% | ? | -4 | 20µM*[quencher] | -1%
CC(=O)N1CCN(c2ccc(Nc3nc(C)nc4c3oc3ccccc34)cc2)CC1 | -15% | 8.9µM* | -9 | ? | 2%
Cc1ccc(O)c(CNc2cccc3cccnc23)c1 | -19% | ? | -19 | 14µM*[quencher] | 3%
CCOC(=O)CSc1nnc(CNc2cccc(Cl)c2)n1-c1ccccc1 | -4% | -3% | 0 | -7% | -1%
O=C(Nc1ccc(O)cc1)/C(=C\C=C\c1ccccc1)NC(=O)c1ccccc1 | -1% | ? | -1 | 18µM*[quencher] | -6%
CC(=O)c1cccc(NC(=O)C2=CN3CCS(=O)(=O)N=C3C=C2)c1 | -18% | / | / | / | /
COc1ccc(NC(=O)c2cc3ccc4c5ccccc5[nH]c4c3cc2O)cc1 | -20% | 2.2µM* | -2 | 3.2µM*[quencher] | 10%
COc1ccc(C(=O)N2CC(=O)Nc3ccc(C)cc3C2c2ccccc2)cc1OC (stereo not drawn) | -23% | -12% | / | -13% | 0%
CCCCC1=CC2=CC(=O)C(C)(OC(=O)CC)C(=O)C2=CN1CCCCO (stereo not drawn) | ? | ? | -35*! | -6%[11.6 µM] | -12%[11.6 µM]
SMILES | USP1 inh | Tau fibril ThT | Coupling enz | Tau fluor cs | Tau FP inhib
COc1cccc([C@@H]2Oc3ccc(Br)cc3C(=O)[C@H]2OC(=O)NS(=O)(=O)c2ccc(C)cc2)c1 | / | -6% | 0 | -7% | 8%
CC(C)c1ccc(NC(=O)c2ccc(F)c(S(=O)(=O)N3CCCC3)c2)cc1 | -12% | ? | / | -9% | -11%
COc1ccc2c(c1)CCc1cn3nc(C)cc3nc1-2 | -7% | ? | -45* | -16% | 0%
Cc1nn(-c2ccc(N3CCOCC3)nn2)c(C)c1CCC(=O)Nc1ccc(F)cc1F | 3% | -7% | / | 2% | 1%
CCn1c2ccccc2c2cc(NC(=O)c3cccc(OC)c3)ccc21 | -19% | ? | 0 | 13µM*[quencher] | 10%
COC(=O)c1cccc(Nc2cc(C)nc(-c3ccccc3O)n2)c1 | -18% | ? | -3 | ? | 11µM*
O=C(N/N=C/c1cc([N+](=O)[O-])cc([N+](=O)[O-])c1O)/C(=C\c1cccs1)NC(=O)c1ccccc1 | -2% | 13µM* | 14 | -9% | 13%
CCN1CCN(Cc2ccc(NC(=O)c3cc(NC(=O)c4cncc(-c5ccc(C#N)cc5)c4)cc(OC)c3)cc2C(F)(F)F)CC1 | -20% | -1% | 8 | ? | 8.9µM*
Clc1ccc(-c2nnnn2-c2ccc(Cl)cc2)cc1 | -11% | 6% | 4 | 3% | 6%
Fc1cnc(N/N=C/c2ccc(-c3ccc(Br)cc3)o2)nc1N1CCOCC1 | -13% | 10µM* | -3 | 13µM*[quencher] | -5%
Cc1ccc(C)c(Nc2cc(C(=O)NCCCN(C)C3CCCCC3)c3ccccc3n2)c1 | -3% | ? | / | ? | 6%
COc1cccc(NS(=O)(=O)c2ccc3[nH]cc(C(=O)NC4CC4)c(=O)c3c2)c1 | -3% | 13% | 0 | -22% | -19%
COc1ccc2nc(NNC(=O)c3cc(=O)c4ccccc4o3)sc2c1 | 28µM* | 4.5µM* | -3 | ? | -20%
CCCCCCC(=O)N(O)C1CC(=O)N(c2ccc(Br)cc2)C1=O (stereo not drawn) | -9% | ? | -2 | 2% | 10%
C/C(=N\NC(=O)CCc1c[nH]c2ccccc12)c1ccc([N+](=O)[O-])cc1 | -4% | 10µM* | 0 | ? | 15%
CCOC(=O)c1ccc(NC(=O)CC2Nc3cc(C)c(C)cc3NC2=O)cc1 (stereo not drawn) | -25% | ? | / | 14µM*[quencher] | 9%
Cc1ccc(NC(=O)CCS(=O)(=O)c2ccc(Br)s2)c(Br)c1 | -14% | -5% | / | -21% | -5%
CCCCCCN1C=C/C(=C\C=C(C#N)C#N)c2ccccc21 | -2% | ? | -5 | -10% | -19%
Cc1cccc(C2=N[C@@H](Cc3ccccc3)CO2)c1 | / | -19%[126 µM] | 1 | -20%[126 µM] | 0%[126 µM]
O=[N+]([O-])c1cc(Br)cc(/C=N/n2cnnc2)c1O | 0% | 8.9µM* | 14 | -2% | 8%
O=Cc1ccnc(-c2ccc(OC(=O)c3ccco3)cc2)n1 | -21% | -15% | 3 | 5% | 3%
CC(C)OC(=O)[C@@H]1C=C[C@H](C)[C@@H](CCCCOCc2ccccc2)O1 | / | -1% | 1 | -15% | -14%
CC1CCN(c2ccc(-c3nc(C(C)C)no3)cc2[N+](=O)[O-])CC1 | -13% | -11% | / | -6% | 13%
COC(=O)c1[nH]c2cc(OC)c(OC)cc2c1NC(=O)CN1C[C@H]2C[C@@H](C1)c1cccc(=O)n1C2 | -28% | / | / | / | /
C[C@H](CO)N1C[C@H](C)[C@@H](CN(C)CC2CCCCC2)Oc2ccc(NS(C)(=O)=O)cc2C1=O | -21% | / | / | / | /
O=C(Nc1cccc(F)c1)NC1(C(=O)N2CCOCC2)CCCCC1 | -3% | 6% | 0 | 4% | 3%

Bioassay records: PubChem BioAssay, National Center for Advancing Translational Sciences (NCATS)
